Screens: PubChem, several laboratories
TWEAK Fn14 block: inhibitors of TWEAK-Fn14 signaling, primary screen, luciferase reporter cells, uHTS; TWEAK-stimulated Fn14 reporter cells, luciferase luminescence, 8 h; inhibition, % at 10 µM; 2% of 360,000 active; AID 1159606, 2016; in the data active = inhibition above about 50%
PAX8 inh HTS: inhibitors of PAX8-driven TPO luciferase reporter, primary screen, RMG-I cells, single concentration; SteadyGlo, 24 h; inhibition, % at 12.6 µM; 1.2% of 360,000 active; AID 652154, 2013;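 active = mean replicate inhibition at least 60% with every replicate also reaching 60%; inconclusive = only one of the two criteria is met; inactive = mean below 60% and not all replicates reaching 60%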;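 note: luciferase light reporting Pax8 driven TPO promoter activity; plate controls were median of neutral control wells for no effect and mitoxantrone controls for full effect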
TROY signal inh: inhibitors of TROY-driven NF-kB signaling, primary screen, Q293 LMP1-TROYcd cells, NF-kB luciferase, uHTS; Q293 LMP1-TROYcd NF-kB luciferase reporter, 4 h; inhibition, % at 10 µM; 0.98% of 360,000 active;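 active = compounds whose plate-normalised and pattern-corrected inhibition of the luciferase reporter signal at the single screening dose is 50% or more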
LMP1 NFkB inh: EBV LMP1-driven NF-kappaB luciferase reporter inhibitors, primary screen, cell-based, luminescence, single point. LMP1-induced NF-kappaB luciferase reporter cells. inhibition, % at 12.5 µM. 0.69% of 350,000 active. AID 504558, 2011; in the data active = inhibition above about 41%; inconclusive = no clear call, values can overlap the other calls;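 note: 0% = neutral control wells and 100% = reference inhibitor control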
LGR2 antag: inhibitors of bursicon-induced LGR2 CRE-luciferase signal, primary screen, cell-based, HEK293, CRE-luciferase reporter, bursicon stimulation; Drosophila bursicon receptor LGR2 (rickets); bursicon-stimulated, 4 h; inhibition, % at 9.99 µM; 0.35% of 380,000 active; AID 720647, 2013;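 active = drop in luminescence signal, shown as inhibition above about 50% in the replicate tests, limit read from the data, passing the limit was not always enough; inconclusive = probably only some replicates passing the limit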;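 note: agonist challenge used bursicon conditioned medium at about half maximal strength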
EWS-Fli inh: EWS/Fli-driven NR0B1 reporter inhibitors, primary screen, A673 cells, NR0B1 luciferase, luminescence, MLPCN library; 0.67% of 350,000 active; viability-normalised; inhibition, % at 12.6 µM;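 active = mean inhibition of at least 50% after viability correction, with every replicate also passing that limit; inconclusive = mean reaches 50% but only one of two replicates passes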;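 note: firefly luciferase signal divided by Alamar Blue viability fluorescence both relative to DMSO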
DNA binder FP: DNA binders by acridine orange displacement, dose response, counter-screen for EWS/Fli inhibitor project, biochemical, fluorescence polarization, cherry-pick. shares compounds with EWS-Fli inh. salmon sperm DNA acridine orange fluorescence polarization. AC35, µM (doses to about 68 µM), without a hit: at the top dose activity change, negative = DNA binding. 2% of 640 active. AID 720586, 2013;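 active = fitted curve reaches a 35% signal fall AC35 below twice the sample's top valid tested dose, actives reach about 48 µM in these data; inactive = the rest, including activity in the rising direction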;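 note: lower polarization ratio signals compound binding to DNA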
* = called active by the depositor; ? = inconclusive; . = no result given; ! = not confirmed by another sample; [ ] = dose if it differs, or a comment. A selection: hits, their analogues and other compounds. The true share with any hit is near 3.1%.

SMILES	TWEAK Fn14 block	PAX8 inh HTS	TROY signal inh	LMP1 NFkB inh	LGR2 antag	EWS-Fli inh	DNA binder FP
COCCNC(=O)C[C@@H]1C[C@@H]2c3cc(NS(C)(=O)=O)ccc3O[C@@H]2[C@H](CO)O1	.	0	.	.	-14	10	.
C[C@H](CO)N1C[C@H](C)[C@H](CN(C)CC2CCCCC2)Oc2ccc(NC(=O)Nc3cccc4ccccc34)cc2C1=O	.	.	.	.	6	62*	-9%
O=C(c1ccccc1F)N1C[C@H]2[C@@H](c3ccccc31)[C@@H](CO)N2C(=O)c1ccncc1	.	12	.	.	0	6	.
CN(C[C@H]1N[C@@H](CO)[C@@H]1c1ccc(C2=CCCC2)cc1)C(=O)c1cccc(F)c1	.	111*	.	.	7	77*	-18%
O=c1[nH]c(/C=C2\C=Nc3ccccc32)c(O)n1Cc1ccccc1F	35	55	-6	-58	10	63*	8%
COc1ccc(C#Cc2ccc([C@@H]3[C@H]4CN(C(=O)Nc5cccc(F)c5)CCCCN4[C@H]3CO)cc2)cc1	.	15	.	.	2	15	.
CCOc1ccc(-c2cc(CCCC(=O)N3CCN(c4ccc(OC)cc4)CC3)no2)cc1	42	-9	20	9	-24	60*	-8%
C[C@@H]1CN([C@H](C)CO)C(=O)c2cc(-c3ccccc3)cnc2O[C@@H]1CN(C)C(=O)Nc1ccccc1F	.	.	.	.	-5	-3	.
CCc1nc(N)nc(N)c1-c1ccc(Cl)c(N=[N+]=[N-])c1	0	16	15	1	3	67*!	-7%
CCOC(=O)C1CCCCN1C(=O)CCc1c(C)nc2cc(-c3ccccc3)nn2c1C (stereo not drawn)	69*	-30	9	17	-44	51*	-5%
Cc1ccc(C(=O)/C=C/c2ccc(F)cc2)o1	-3	-34	-69	-19	-30	.	.
COc1ccc(CN(C)C[C@H]2Oc3ccc(NC(=O)CCCCCC(=O)Nc4ccccc4N)cc3CC(=O)N([C@H](C)CO)C[C@H]2C)cc1	.	.	.	.	-9	56*	-4%[56 µM]
O=C(Nc1ccc(C(F)(F)F)cc1)N1CCN(c2ccnc3cc(Cl)ccc23)CC1	25	5	58*	29	17	17	.
COc1ccc(CCC(C)NCC2CCCCC2)cc1 (stereo not drawn)	-6	15	17	-3	10	90*	2%
CCc1cccc2c(C(=O)CN3C(=O)NC4(CCCCC4)C3=O)c[nH]c12	-55	50	-43	-71	-3	51*	9%
O=C1/C(=C/c2cccnc2)SC(=S)N1c1ccc(O)cc1	60*	31	29	-1	48	-1	.
Cc1ccccc1-c1cnc2c(c1)C(=O)N([C@@H](C)CO)C[C@H](C)[C@@H](CN(C)Cc1ccccc1F)O2	.	.	.	.	-16	13	.
CCOc1cc(C(=S)N2CCCC2)ccc1O	6	10	2	-4	-16	-3	.
CC(C)NC(=O)N(C)C[C@@H]1Oc2c(NC(=O)Nc3cccc4ccccc34)cccc2C(=O)N([C@@H](C)CO)C[C@@H]1C	.	24	.	.	1	0	.
COc1ccc(NS(=O)(=O)c2cc(NC(=O)CNC(=O)c3cccc(OC)c3)ccc2C)cc1	-14	8	-12	-17	-8	63*	2%
CC1(CCc2ccccc2)NC(=O)N(CC(=O)N2CCc3ccccc32)C1=O (stereo not drawn)	-1	8	12	-8	-1	3	.
